PubChem BioAssay AID504861 (Broad Institute, 2011)
The whole screen tested about 1,200 compounds, of which about 290 (24%) were called active. Not shown: some 3% with an inconclusive outcome. A selection follows. Measured potencies and affinities stand elsewhere. Unmarked numbers belong to inactive results.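 How the source made its calls: active means compounds lowering cell viability signal with fitted half-maximal concentration at most ten times their highest tested concentration; inconclusive means flat fit with 30 to 70% signal loss, or poor fit; inactive means the rest.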

Test: HEK293T cell viability reduction, dose response, cytotoxicity control for LMP1 NF-kB inhibitor project, CellTiter-Glo luminescence, cherry-picks (AID 504861)
Conditions: CellTiter-Glo ATP luminescence, 48 h; series mostly up to 26 µM; activity change, negative = cytotoxicity: at the top concentration

| Structure (SMILES) | activity change, negative = cytotoxicity [%] | outcome |
| --- | --- | --- |
| CCc1sc(C(=O)Nc2nc(-c3ccccn3)cs2)cc1C | -6.77 | – |
| Cc1ccc(C(=O)Nc2nnc(SCC(=O)N3CCCc4ccccc43)s2)cc1 | 5.64 | – |
| Cc1cccc(CNc2ncnc3ccc(-c4ccoc4)cc23)c1 | 4.7 | – |
| COCCn1c(C)cc(C(=O)CSc2nnc3ccccn23)c1C | -3.29 | – |
| Cc1ccc(S(=O)(=O)N2c3ccccc3-c3c(ssc3=S)C2(C)C)cc1 | -4.1 | – |
| Nc1ncnc2c1c(-c1ccc(Oc3ccccc3)cc1)cn2C1CCCC1 | 3.2 | – |
| O=C(Nc1cc(C(F)(F)F)cc(C(F)(F)F)c1)Nc1cnn(-c2ccc([N+](=O)[O-])cc2)c1C(F)(F)F | -0.689 | – |
| CCOc1ccc(NC(=O)c2ccc(N3CC4CC(C3)c3cccc(=O)n3C4)c(NC(=O)c3cccnc3)c2)cc1 (configuration not stated) | 10.1 | – |
| Cc1cccc(S(=O)(=O)N2CCCc3ccccc32)c1 | 0.425 | – |
| COc1ccc(OC)c(NC(=O)COc2coc(CN3CCc4ccccc43)cc2=O)c1 | 5.75 | – |
| Nc1ccc(CCNc2ncnc3c2ncn3[C@@H]2O[C@H](CO)[C@@H](O)[C@H]2O)cc1 | 6.31 | – |
| COc1ccc(-c2cc(C(F)(F)F)n3nc(C(=O)N4CCOCC4)nc3n2)cc1 | 15.6 | – |
| O=C(Nc1ccc2c(c1)C(=O)OC2)c1ccc(C(F)(F)F)cc1 | 0.862 | – |
| O=C(Cn1nc(C(F)(F)F)c2c1CCC2)NC1CCCCC1 | 4.08 | – |
| O=[N+]([O-])c1cc(/C=N\O)ccc1Oc1ccc(F)cc1 | 5.67 | – |
| COc1cc2cc(C(=O)Nc3ccc4c(c3)OCCO4)[nH]c2cc1OC | -0.796 | – |
| O=C(NNC(=S)Nc1ccc(Cl)c(Cl)c1)c1ccccn1 | -19.9 | – |
| CC(=O)Nc1ccc(NC(=O)C(c2ccccc2)c2ccccc2)cc1 | -2.38 | – |
| COCCCn1cnnc1SCC(=O)Nc1ccc(S(=O)(=O)N2CCCC2)cc1 | 12.5 | – |
| CC1CCN(C(=O)/C(=C\c2cccs2)NC(=O)c2ccccc2)CC1 | 5.12 | – |
| COc1ccc(C=C2OC(=O)C(C(C)=O)=C2O)cc1 | -1.68 | – |
| Cc1cc(C(=O)CN2C(=O)c3ccccc3C2=O)c(C)n1Cc1cccs1 | 10.9 | – |
| Cc1cccc(C)c1NC(=O)CN(C)CC(=O)Nc1ccccc1Oc1ccccc1 | -1.44 | – |
| COCCn1c(SCC(=O)NCc2ccco2)nnc1-c1c[nH]c2ccccc12 | 2.05 | – |
| c1ccc(OCCSc2nnc3sc4ccccc4n23)cc1 | 5.22 | – |
| CC(C)Oc1ccc(C2CC(=O)NC2=O)cc1 (configuration not stated) | 12.5 | – |

| Structure (SMILES) | activity change, negative = cytotoxicity [%] | outcome |
| --- | --- | --- |
| COCC(=O)N(C)c1nnc(-c2ccccn2)s1 | 17.7 | – |
| CCOC(=O)c1c2c(n(C)c1C)C(=O)C(=O)c1ccc(Br)cc1-2 | -12.8 | – |
| CCOC(=O)N1CCC(n2c(=S)[nH]c3ccccc3c2=O)CC1 | 1.51 | – |
| N#CC(C#N)c1ccnc2ccccc12 | -7.37 | – |
| O=C(O)/C=C/c1ccc(Cn2ccnc2)cc1 | 2.13 | – |
| Cc1ccc(C(=O)Nc2cccc(C(F)(F)F)c2)cc1Nc1ncnc2nc[nH]c12 | 12.7 | – |
| CCN1CCN(Cc2ccc(NC(=O)c3ccc(C)c(NC(=O)c4nccn4C)c3)cc2C(F)(F)F)CC1 | 3.7 | – |
| CCN1CCN(Cc2ccc(NC(=O)c3ccc(C)c(NC(=O)c4cccc5[nH]ccc45)c3)cc2C(F)(F)F)CC1 | -0.532 | – |
| CCN1CCN(Cc2ccc(NC(=O)c3ccc(C)c(NC(=O)c4ccno4)c3)cc2C(F)(F)F)CC1 | – | inactive |
| Cc1ccc(C(=O)Nc2cccc(C(F)(F)F)c2)cc1NC(=O)c1ccno1 | – | inactive |
| CCN1CCN(Cc2ccc(NC(=O)c3ccc(C)c(NC(=O)N4CCNC4=O)c3)cc2C(F)(F)F)CC1 | -9.91 | – |
| COc1cccc(CC(=O)NNC(=O)c2ccc3c(c2)OCO3)c1 | 6.09 | – |
| COC(=O)c1c(O)ccc(Oc2ccccc2)c1C(=O)OC | 5.13 | – |
| CCC(=O)NC(=S)Nc1ccccc1C(F)(F)F | 4.64 | – |
| N#CC1=C(N)N2C(=C(C#N)C1c1cccc(Br)c1)Nc1ccccc12 (configuration not stated) | 9.3 | – |
| C[C@@H](C(=O)Nc1ccc2c(c1)OCCO2)n1c(=O)[nH]c2ccccc2c1=O | 2.03 | – |
| Cc1nnc(SCC(=O)N2CCC(c3noc4ccc(F)cc34)CC2)s1 | -0.633 | – |
| S=C1SCN(Cc2ccco2)CN1Cc1ccco1 | -12.8 | – |
| O=C(CN(Cc1cccs1)C(=O)CNS(=O)(=O)c1ccccc1)NCc1ccco1 | 7.49 | – |
| COC(=O)c1ccc2nc(-c3cccc(N)c3)cn2c1 | 3.13 | – |
| Cc1ccc(S(=O)(=O)N2CCN(C(=O)CSc3nnnn3C)C2)cc1 | 10.2 | – |
| O=C(O)C1CC(=O)N(c2ccc(Br)cc2)C1 (configuration not stated) | 8.11 | – |
| CCOc1ccc(C(=O)NC(=S)N(Cc2ccccc2)Cc2ccccc2)cc1 | 8.82 | – |
| COCCn1c(C)cc(C(=O)COc2ccc(C)nc2[N+](=O)[O-])c1C | 0.258 | – |
| C=CCN(c1ccc(C(=O)Nc2ccc3c(c2)n(C)c(=O)n3C)cc1)S(C)(=O)=O | 18.2 | – |
| CC(C)N1CCN(c2ccc(OC[C@H]3CO[C@](Cn4cncn4)(c4ccc(Cl)cc4Cl)O3)cc2)CC1 | 15.5 | – |
